What was measured:
Assay in all cases: DAPPL (digital affinity profiling via proximity ligation, sequencing); 10 mM Tris-HCl pH 7.5, 50 mM NaCl, 1 mM DTT, 4% glycerol, room temperature, 30 min; GST-TFs on glutathione beads, 16-mer random dsDNA library, 0.1% formaldehyde crosslink after washing; high values mean tight binding
FLI1 = target: T1, FLI1 (Homo sapiens, UniProt Q01543 1-452); conditions: protein: recombinant; tags: N-terminal GST; dsDNA, one strand shown
T1 sequence: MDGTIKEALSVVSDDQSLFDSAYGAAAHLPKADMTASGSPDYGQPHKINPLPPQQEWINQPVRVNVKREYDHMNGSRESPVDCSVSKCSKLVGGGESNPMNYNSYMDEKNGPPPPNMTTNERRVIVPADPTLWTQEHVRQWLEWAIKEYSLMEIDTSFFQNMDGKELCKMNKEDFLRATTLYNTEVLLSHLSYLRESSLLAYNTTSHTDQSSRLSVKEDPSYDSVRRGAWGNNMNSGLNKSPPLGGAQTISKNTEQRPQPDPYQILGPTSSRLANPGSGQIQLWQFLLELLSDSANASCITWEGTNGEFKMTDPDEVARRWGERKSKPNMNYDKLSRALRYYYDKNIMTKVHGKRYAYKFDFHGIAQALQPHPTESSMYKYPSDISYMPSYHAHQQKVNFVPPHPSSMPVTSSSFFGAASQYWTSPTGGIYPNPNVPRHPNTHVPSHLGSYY
In short: (§1)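 Yeast served to express human transcription factors as GST fusions, which were then captured on glutathione beads and labelled with DNA barcodes. Pooled with a tag-only sample, they were incubated with 200 nmole of a 16-mer random double-stranded DNA library for 30 min at room temperature in Tris/NaCl/DTT/glycerol buffer, washed, crosslinked with 0.1% formaldehyde, ligated by proximity, amplified by PCR and sequenced. Dividing each hexamer's read frequency for a factor by its frequency for the tag-only sample gives the binding signal.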

ELK1 = target: T2, ELK1 (Homo sapiens, UniProt P19419 1-428); conditions: protein: recombinant; tags: N-terminal GST; dsDNA, one strand shown
T2 sequence: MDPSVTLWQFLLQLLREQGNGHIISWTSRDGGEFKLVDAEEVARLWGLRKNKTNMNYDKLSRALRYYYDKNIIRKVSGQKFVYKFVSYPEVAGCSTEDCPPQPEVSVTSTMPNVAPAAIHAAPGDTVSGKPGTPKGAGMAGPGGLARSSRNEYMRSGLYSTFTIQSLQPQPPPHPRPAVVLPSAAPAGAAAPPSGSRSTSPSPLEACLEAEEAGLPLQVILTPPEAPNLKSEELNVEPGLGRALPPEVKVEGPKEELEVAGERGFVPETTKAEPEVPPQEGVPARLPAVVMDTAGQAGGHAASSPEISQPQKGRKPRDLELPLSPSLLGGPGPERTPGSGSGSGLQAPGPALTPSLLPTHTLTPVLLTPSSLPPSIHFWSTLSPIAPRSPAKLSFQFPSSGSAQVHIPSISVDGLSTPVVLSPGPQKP
In short: as §1

GABPA = target: T3, GABPA (Homo sapiens, UniProt Q06546 1-454); conditions: protein: recombinant; tags: N-terminal GST; dsDNA, one strand shown
T3 sequence: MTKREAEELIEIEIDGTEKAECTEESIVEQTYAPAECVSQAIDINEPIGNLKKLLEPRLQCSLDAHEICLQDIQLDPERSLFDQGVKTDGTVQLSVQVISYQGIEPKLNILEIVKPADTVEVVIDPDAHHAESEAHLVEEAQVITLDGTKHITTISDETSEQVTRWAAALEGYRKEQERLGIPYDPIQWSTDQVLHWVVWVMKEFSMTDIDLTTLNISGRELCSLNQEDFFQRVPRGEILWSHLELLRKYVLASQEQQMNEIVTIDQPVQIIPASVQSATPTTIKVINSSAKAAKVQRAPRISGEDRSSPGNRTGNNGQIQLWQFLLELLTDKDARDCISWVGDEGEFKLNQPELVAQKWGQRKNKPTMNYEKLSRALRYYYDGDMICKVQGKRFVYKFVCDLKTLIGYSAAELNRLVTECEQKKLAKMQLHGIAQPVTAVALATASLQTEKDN
In short: as §1

ERG = target: T4, ERG (Homo sapiens, UniProt P11308 1-479); conditions: protein: recombinant; tags: N-terminal GST; dsDNA, one strand shown
T4 sequence: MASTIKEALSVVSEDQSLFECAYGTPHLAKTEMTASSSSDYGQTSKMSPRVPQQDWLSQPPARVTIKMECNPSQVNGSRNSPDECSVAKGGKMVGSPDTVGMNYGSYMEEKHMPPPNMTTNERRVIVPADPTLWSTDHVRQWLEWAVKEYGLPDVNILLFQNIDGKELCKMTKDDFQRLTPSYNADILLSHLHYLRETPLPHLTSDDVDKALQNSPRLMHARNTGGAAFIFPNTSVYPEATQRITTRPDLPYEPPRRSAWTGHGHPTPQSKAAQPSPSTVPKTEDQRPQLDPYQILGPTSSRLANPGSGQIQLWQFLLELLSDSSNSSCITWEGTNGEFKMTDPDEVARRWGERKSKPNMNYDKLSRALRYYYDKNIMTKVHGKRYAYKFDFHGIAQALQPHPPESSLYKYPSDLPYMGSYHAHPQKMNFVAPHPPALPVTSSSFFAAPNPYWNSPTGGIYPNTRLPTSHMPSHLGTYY
In short: as §1

ELF1 = ELF1 (Homo sapiens, UniProt P32519 1-619); conditions: protein: recombinant; tags: N-terminal GST; dsDNA, one strand shown
In short: as §1

EHF = target: T5, EHF (Homo sapiens, UniProt Q9NZC4 1-300); conditions: protein: recombinant; tags: N-terminal GST; dsDNA, one strand shown
T5 sequence: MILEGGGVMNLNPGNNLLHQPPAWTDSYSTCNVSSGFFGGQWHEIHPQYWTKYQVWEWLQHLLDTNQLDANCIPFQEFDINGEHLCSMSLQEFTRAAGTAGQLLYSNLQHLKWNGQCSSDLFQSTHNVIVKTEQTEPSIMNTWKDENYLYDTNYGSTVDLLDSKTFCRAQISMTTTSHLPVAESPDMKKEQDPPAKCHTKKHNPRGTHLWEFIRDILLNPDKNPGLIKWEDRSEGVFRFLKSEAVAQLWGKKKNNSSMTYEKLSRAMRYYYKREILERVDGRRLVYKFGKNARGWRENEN
In short: as §1

SPI1 = SPI1 (Homo sapiens, UniProt P17947 1-270); conditions: protein: recombinant; tags: N-terminal GST; dsDNA, one strand shown
In short: as §1

SPIB = SPIB (Homo sapiens, UniProt Q01892 1-262); conditions: protein: recombinant; tags: N-terminal GST; dsDNA, one strand shown
In short: as §1

ELK3 = target: T6, ELK3 (Homo sapiens, UniProt P41970 1-407); conditions: protein: recombinant; tags: N-terminal GST; dsDNA, one strand shown
T6 sequence: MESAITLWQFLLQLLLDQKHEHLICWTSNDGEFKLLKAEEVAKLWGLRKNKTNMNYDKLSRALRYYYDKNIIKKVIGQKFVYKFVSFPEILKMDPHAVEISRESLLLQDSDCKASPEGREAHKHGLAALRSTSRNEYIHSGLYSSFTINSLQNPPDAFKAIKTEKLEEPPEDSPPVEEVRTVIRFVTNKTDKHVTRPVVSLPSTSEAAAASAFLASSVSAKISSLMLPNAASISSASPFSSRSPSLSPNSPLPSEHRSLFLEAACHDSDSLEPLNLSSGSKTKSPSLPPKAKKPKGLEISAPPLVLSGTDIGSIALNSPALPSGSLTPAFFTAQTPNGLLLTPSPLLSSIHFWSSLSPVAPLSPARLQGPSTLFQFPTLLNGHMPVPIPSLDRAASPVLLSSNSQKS
In short: as §1

FEV = target: T7, FEV (Homo sapiens, UniProt Q99581 1-238); conditions: protein: recombinant; tags: N-terminal GST; dsDNA, one strand shown
T7 sequence: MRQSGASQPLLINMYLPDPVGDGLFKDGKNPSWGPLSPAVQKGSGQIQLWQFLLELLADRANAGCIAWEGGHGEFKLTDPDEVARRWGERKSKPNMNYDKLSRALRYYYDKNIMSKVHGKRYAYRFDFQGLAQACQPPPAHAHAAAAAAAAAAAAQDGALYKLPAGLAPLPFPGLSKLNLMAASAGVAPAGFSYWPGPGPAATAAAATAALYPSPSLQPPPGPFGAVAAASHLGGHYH
In short: as §1

ETV5 = ETV5 (Homo sapiens, UniProt P41161 1-510); conditions: protein: recombinant; tags: N-terminal GST; dsDNA, one strand shown
In short: as §1

HSF1 = HSF1 (Homo sapiens, UniProt Q00613 1-529); conditions: protein: recombinant; tags: N-terminal GST; chain copies: 3; dsDNA, one strand shown
In short: as §1

SPIC = target: T8, SPIC (Homo sapiens, UniProt Q8N5J4 1-248); conditions: protein: recombinant; tags: N-terminal GST; dsDNA, one strand shown
T8 sequence: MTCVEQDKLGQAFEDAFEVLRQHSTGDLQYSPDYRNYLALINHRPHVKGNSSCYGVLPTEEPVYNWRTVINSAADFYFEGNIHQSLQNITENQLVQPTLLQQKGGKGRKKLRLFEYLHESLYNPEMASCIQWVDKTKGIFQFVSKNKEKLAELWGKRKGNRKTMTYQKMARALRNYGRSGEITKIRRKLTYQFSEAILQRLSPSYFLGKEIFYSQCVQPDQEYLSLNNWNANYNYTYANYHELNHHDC
In short: as §1

ELF4 = ELF4 (Homo sapiens, UniProt Q99607 1-663); conditions: protein: recombinant; tags: N-terminal GST; dsDNA, one strand shown
In short: as §1

ELK4 = target: T9, ELK4 (Homo sapiens, UniProt P28324-2 1-405); conditions: protein: recombinant; tags: N-terminal GST; dsDNA, one strand shown
T9 sequence: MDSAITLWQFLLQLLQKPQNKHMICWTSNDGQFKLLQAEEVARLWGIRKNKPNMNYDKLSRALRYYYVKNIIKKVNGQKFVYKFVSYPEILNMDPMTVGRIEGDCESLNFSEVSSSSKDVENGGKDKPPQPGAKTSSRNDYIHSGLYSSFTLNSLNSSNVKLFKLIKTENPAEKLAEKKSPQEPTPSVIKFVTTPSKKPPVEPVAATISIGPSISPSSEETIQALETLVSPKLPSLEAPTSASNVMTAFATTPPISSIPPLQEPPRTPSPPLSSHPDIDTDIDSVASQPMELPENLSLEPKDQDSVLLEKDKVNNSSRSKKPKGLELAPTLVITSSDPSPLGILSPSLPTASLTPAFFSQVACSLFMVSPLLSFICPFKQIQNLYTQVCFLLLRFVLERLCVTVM
In short: as §1

ETV2 = target: T10, ETV2 (Homo sapiens, UniProt O00321 1-342); conditions: protein: recombinant; tags: N-terminal GST; dsDNA, one strand shown
T10 sequence: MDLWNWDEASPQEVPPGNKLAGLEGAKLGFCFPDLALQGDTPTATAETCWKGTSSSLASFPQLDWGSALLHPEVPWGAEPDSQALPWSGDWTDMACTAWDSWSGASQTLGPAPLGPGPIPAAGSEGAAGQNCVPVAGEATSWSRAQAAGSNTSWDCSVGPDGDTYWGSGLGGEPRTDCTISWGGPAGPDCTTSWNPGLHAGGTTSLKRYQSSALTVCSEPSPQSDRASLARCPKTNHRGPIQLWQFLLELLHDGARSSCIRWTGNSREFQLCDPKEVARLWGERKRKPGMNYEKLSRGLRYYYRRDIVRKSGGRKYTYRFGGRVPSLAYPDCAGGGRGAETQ
In short: as §1

ELF3 = target: T11, ELF3 (Homo sapiens, UniProt P78545 1-371); conditions: protein: recombinant; tags: N-terminal GST; dsDNA, one strand shown
T11 sequence: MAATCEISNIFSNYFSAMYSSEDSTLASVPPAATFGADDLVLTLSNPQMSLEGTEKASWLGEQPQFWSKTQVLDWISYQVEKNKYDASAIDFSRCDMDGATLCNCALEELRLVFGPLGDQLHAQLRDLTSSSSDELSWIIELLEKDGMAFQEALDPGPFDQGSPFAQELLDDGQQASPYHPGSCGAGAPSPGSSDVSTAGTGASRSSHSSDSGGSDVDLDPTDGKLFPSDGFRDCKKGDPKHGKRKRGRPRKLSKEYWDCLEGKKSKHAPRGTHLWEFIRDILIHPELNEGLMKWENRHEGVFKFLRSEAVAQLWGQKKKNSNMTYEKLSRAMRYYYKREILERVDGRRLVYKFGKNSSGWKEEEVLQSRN
In short: as §1

CRX = CRX (Homo sapiens, UniProt O43186 1-299); conditions: protein: recombinant; tags: N-terminal GST; dsDNA, one strand shown
In short: as §1

ETV1 = ETV1 (Homo sapiens, UniProt P50549 1-477); conditions: protein: recombinant; tags: N-terminal GST; dsDNA, one strand shown
In short: as §1

Chain of ELF1 (P32519 whole entry): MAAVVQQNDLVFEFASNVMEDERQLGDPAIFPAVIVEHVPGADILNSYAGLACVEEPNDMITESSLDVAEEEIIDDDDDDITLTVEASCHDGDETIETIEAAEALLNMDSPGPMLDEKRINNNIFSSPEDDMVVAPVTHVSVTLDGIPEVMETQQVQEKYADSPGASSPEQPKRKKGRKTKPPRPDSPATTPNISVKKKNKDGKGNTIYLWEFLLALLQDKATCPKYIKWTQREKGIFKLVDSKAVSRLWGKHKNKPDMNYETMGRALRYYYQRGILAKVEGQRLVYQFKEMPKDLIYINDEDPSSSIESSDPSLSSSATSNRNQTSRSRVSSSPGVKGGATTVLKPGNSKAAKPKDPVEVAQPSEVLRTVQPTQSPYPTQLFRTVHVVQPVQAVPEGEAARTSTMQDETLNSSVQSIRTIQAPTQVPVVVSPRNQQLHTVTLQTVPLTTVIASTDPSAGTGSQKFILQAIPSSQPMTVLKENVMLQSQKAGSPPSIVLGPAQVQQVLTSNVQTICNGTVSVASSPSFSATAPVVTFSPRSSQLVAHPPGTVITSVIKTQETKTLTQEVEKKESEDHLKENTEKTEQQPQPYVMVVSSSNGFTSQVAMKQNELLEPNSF
Chain of ELF4 (Q99607 whole entry): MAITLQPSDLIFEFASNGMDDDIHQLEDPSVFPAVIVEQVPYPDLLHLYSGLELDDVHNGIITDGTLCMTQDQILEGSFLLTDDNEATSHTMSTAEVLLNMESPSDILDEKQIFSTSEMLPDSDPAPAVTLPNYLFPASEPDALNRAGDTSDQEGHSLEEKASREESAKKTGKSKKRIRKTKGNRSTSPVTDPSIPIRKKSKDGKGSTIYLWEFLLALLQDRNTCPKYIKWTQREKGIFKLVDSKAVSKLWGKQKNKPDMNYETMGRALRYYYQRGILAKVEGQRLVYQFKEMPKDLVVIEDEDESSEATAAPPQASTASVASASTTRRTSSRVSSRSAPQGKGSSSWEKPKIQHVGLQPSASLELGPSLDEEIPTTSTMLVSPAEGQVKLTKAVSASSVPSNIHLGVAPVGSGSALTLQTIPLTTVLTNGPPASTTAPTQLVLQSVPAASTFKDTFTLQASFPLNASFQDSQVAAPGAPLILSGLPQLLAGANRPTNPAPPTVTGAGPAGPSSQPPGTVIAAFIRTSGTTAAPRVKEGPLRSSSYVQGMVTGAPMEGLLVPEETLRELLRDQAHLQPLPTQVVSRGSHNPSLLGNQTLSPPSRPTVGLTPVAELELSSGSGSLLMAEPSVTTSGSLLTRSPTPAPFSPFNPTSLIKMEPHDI
Chain of ETV1 (P50549 whole entry): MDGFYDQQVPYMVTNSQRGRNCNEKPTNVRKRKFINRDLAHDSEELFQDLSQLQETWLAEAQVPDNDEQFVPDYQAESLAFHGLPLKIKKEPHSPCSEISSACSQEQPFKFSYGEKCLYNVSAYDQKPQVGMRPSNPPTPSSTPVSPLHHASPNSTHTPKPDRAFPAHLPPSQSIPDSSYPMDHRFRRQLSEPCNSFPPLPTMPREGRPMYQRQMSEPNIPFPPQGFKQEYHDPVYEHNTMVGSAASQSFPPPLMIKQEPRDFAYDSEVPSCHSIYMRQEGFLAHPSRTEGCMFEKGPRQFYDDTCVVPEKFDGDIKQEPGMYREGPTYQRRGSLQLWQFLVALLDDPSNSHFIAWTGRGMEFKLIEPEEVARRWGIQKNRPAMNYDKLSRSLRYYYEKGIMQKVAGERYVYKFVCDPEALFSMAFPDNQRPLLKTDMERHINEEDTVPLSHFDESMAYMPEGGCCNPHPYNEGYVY
Chain of HSF1 (Q00613 whole entry): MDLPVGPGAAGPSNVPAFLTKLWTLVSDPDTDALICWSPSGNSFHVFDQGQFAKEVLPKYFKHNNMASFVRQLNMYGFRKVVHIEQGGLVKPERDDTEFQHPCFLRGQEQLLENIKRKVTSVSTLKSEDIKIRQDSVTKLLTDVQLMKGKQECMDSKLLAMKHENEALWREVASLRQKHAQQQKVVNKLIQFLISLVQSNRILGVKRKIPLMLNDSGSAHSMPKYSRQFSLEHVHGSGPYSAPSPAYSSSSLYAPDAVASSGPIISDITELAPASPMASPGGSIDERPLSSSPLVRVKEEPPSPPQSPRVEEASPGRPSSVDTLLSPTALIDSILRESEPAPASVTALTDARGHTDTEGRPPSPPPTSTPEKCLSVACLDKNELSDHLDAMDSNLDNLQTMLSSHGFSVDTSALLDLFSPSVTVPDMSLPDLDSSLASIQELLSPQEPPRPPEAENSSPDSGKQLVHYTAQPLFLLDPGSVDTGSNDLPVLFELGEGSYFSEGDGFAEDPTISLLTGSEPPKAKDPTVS
Chain of CRX (O43186 whole entry): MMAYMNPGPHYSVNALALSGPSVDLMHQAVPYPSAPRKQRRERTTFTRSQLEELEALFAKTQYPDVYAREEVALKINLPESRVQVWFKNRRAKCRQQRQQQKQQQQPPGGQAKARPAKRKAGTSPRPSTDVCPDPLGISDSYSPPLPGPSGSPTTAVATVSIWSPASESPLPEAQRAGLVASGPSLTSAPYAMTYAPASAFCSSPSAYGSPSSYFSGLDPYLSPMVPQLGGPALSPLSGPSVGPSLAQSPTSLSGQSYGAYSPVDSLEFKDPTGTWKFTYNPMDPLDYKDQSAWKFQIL
Chain of ETV5 (P41161 whole entry): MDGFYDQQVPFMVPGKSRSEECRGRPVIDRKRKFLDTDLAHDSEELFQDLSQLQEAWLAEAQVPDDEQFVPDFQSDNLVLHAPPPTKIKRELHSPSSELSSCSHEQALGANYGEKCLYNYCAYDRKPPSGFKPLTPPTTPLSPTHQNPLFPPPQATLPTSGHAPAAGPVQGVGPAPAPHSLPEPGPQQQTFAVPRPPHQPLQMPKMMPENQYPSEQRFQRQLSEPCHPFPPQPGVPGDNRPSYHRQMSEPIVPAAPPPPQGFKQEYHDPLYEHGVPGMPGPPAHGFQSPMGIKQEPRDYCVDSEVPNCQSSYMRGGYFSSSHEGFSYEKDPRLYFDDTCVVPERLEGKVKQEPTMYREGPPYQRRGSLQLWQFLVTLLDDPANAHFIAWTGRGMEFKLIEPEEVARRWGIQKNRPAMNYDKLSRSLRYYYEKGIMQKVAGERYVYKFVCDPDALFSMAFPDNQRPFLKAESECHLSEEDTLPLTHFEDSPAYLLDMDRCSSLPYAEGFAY
Chain of SPIB (Q01892 whole entry): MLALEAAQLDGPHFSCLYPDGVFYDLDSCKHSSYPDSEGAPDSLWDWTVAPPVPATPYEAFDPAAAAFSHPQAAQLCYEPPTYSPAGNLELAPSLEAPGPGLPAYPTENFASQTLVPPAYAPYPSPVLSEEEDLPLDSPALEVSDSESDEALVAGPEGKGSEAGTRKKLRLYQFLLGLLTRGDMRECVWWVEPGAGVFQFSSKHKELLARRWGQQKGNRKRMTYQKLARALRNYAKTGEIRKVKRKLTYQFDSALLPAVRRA

## AATGAC
FLI1
  binding signal: 1.36 fold enrichment (6-mer frequency, TF over GST control)
ELK1
  binding signal: 1.52 fold enrichment (6-mer frequency, TF over GST control)
GABPA
  binding signal: 1.43 fold enrichment (6-mer frequency, TF over GST control)
ERG
  binding signal: 1.42 fold enrichment (6-mer frequency, TF over GST control)
ELF1
  binding signal: 1.36 fold enrichment (6-mer frequency, TF over GST control)
EHF
  binding signal: 1.35 fold enrichment (6-mer frequency, TF over GST control)
SPI1
  binding signal: 1.36 fold enrichment (6-mer frequency, TF over GST control)
SPIB
  binding signal: 1.39 fold enrichment (6-mer frequency, TF over GST control)
ELK3
  binding signal: 1.44 fold enrichment (6-mer frequency, TF over GST control)
FEV
  binding signal: 1.47 fold enrichment (6-mer frequency, TF over GST control)
ETV5
  binding signal: 1.35 fold enrichment (6-mer frequency, TF over GST control)
HSF1
  binding signal: 1.22 fold enrichment (6-mer frequency, TF over GST control)
SPIC
  binding signal: 1.36 fold enrichment (6-mer frequency, TF over GST control)
ELF4
  binding signal: 1.37 fold enrichment (6-mer frequency, TF over GST control)
ELK4
  binding signal: 1.35 fold enrichment (6-mer frequency, TF over GST control)
ETV2
  binding signal: 1.4 fold enrichment (6-mer frequency, TF over GST control)
ELF3
  binding signal: 1.49 fold enrichment (6-mer frequency, TF over GST control)
CRX
  binding signal: 1.16 fold enrichment (6-mer frequency, TF over GST control)
ETV1
  binding signal: 1.4 fold enrichment (6-mer frequency, TF over GST control)

— paper PMC7862700, “An all-to-all approach to the identification of sequence-specific readers for epigenetic DNA modifications on cytosine”
